Assay [1] can be described thus: Nuclear factor erythroid 2-related factor 2/antioxidant responsive element (Nrf2/ARE) small molecule agonists: qHTS cell viability counter screen in human keratinocytes (AID 1919968; active means well fitted curve in the direction sought with a large enough effect in the repeat runs; an effect the other way counts as inactive or inconclusive; further: nearly all actives have a fitted effect of over 55% in size). Summed up:
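In human HaCaT keratinocytes stably expressing an ARE-driven luciferase, compound exposure lasted 23 h at 37 C under 5% CO2. Viable cells are quantified with a protease-based fluorogenic reagent (CellTiter-Fluor) read 1 h after addition.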
(In general: In qHTS, concentration-response curves come from the screen itself.)

Assay [2] is described as follows: Nuclear factor erythroid 2-related factor 2/antioxidant responsive element (Nrf2/ARE) small molecule agonists: luciferase reporter gene qHTS assay in human keratinocytes (AID 1919969). Further: nearly all actives have a fitted effect of over 35% in size. Further: potency means the concentration at half of the fitted maximal effect. A general note: In a reporter assay the amount or activity of a reporter protein is the signal.
Assay [3] deals with Gonadotropin-releasing hormone receptor (Homo sapiens) (UniProt P30968). Description: Human gonadotropin-releasing hormone receptor (GnRHR) small molecule agonists, calcium flux assay in GnRHR-HEK293 cells (AID 1920063). Further: nearly all actives have a fitted effect of over 35% in size. Further: potency means the concentration at half of the fitted maximal effect. Summed up: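 Intracellular calcium rise is the read-out: engineered human GnRHR HEK293 cells, dye-loaded, are exposed to DMSO-dissolved compounds and fluorescence at Ex/Em 480/540 is tracked for 3 min.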
On the technique in general: Calcium assays in cells follow changes in intracellular calcium, usually with a dye or a luminescent sensor.

In assay [4] the target is KiSS-1 receptor (Homo sapiens) (UniProt Q969F8). Description: Human kisspeptin (KISS1R) small molecule agonists, calcium flux assay in KISS1R-HEK293 cells (AID 1920064; active means well fitted curve in the direction sought with a large enough effect in the repeat runs; an effect the other way counts as inactive or inconclusive). Summed up:
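Concentration-response testing used 15 concentrations in triplicate on human KISS1R-expressing HEK293 cells. Calcium-dependent fluorescence (Ex/Em 480/540) was followed kinetically for 3 min after compound transfer.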

A short description of assay [5]: G protein-coupled receptor (GPCR) small molecule agonists, calcium flux assay: HEK293 wild type cell line counter screen (AID 1920065). Summed up: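 Fluorescence intensity signals activation. After overnight (18 h) culture and a 1 h calcium dye load at 37 C, compounds are added by pin tool and the plate read at 480/540 nm for 3 min in 1 s steps.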
Assay [6] in a line: p53 small molecule agonists, cell-based qHTS assay with human liver microsomes (AID 1963577).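 Further: p53 response element beta-lactamase reporter cells with liver microsomes plus NADPH.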 Summed up: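 Reporter activation was measured by LiveBLAzer fluorescence intensity in p53RE-bla cells, which had been exposed to compounds for 16 h at 37 C alongside 0.5 mg/mL human liver microsomes and 0.5 mg/mL NADPH (final concentrations).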
A short description of assay [7]: p53 small molecule agonists, cell-based qHTS assay with rat liver microsomes (AID 1963578). Summed up: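 Compound in DMSO added to p53RE-bla cells 5 h post-plating; rat microsomes/NADPH 0.5 mg/mL final; 16 h, 37 C; LiveBLAzer 2 h RT.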
Assay [8] can be described thus: p53 small molecule agonists, cell-based qHTS assay with human liver microsomes: qHTS cell viability counter screen (AID 1963579). Further: nearly all actives have a fitted effect of over 45% in size. Further: potency means the concentration at half of the fitted maximal effect. Summed up:
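HLM-supplemented (0.5 mg/mL final) and NADPH-supplemented (0.5 mg/mL final) p53RE-bla cultures, 4,000 cells per well, were dosed with compounds in DMSO for 16 h at 37 C; luminescent ATP detection (CellTiter-Glo, 30 min, room temperature) quantified surviving cells.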

The nature of assay [9]: p53 small molecule agonists, cell-based qHTS assay with rat liver microsomes: qHTS cell viability counter screen (AID 1963580). Further: nearly all actives have a fitted effect of over 45% in size. Summed up: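 Luminescent ATP readout (CellTiter-Glo, 30 min at room temperature) reports viability of p53RE-bla HCT-116 cells after 16 h at 37 C with test compounds under metabolic activation by rat liver microsomes and NADPH at 0.5 mg/mL final each.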

Assay [10] deals with 5-hydroxytryptamine receptor 2A (Homo sapiens) (UniProt P28223). Description: 5-hydroxytryptamine receptor 2A (HTR2A) small molecule agonists, cell-based qHTS assay (AID 1963587). Further: nearly all actives have a fitted effect of over 30% in size. Summed up:
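HTR2A-CHO cells, plated 18 h at 37 C/5% CO2, dye-loaded 1 h at 37 C; compounds in DMSO added by pin tool (agonist mode). Intracellular calcium flux read as kinetic fluorescence on FDSS over 2 min at 1 s intervals.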

The target in assay [11] is Muscarinic acetylcholine receptor M1 (Homo sapiens) (UniProt P11229). Description: Cholinergic receptor muscarinic 1 (CHRM1) small molecule antagonists, cell-based qHTS assay (AID 1963588). Further: nearly all actives have a fitted effect of over 40% in size. Summed up:
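Compounds were tested at 15 concentrations in three independent runs. Dye-loaded CHRM1-CHO cells were exposed 5 min at room temperature before stimulation by acetylcholine added at 50nM. Intracellular calcium was read kinetically on FDSS for 3 min.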

Assay [12] has the same target. Description: Cholinergic receptor muscarinic 1 (CHRM1) small molecule agonists, cell-based qHTS assay (AID 1963589). Further: nearly all actives have a fitted effect of over 35% in size. Summed up: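 Fluorescent calcium dye reports M1 activation in stably transfected CHO cells. Compounds, 15 concentrations, added after 1 h dye loading at 37 C; kinetic reading at 1 sec intervals.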
Assay [13] is described as follows: cAMP Responsive Elements (CRE) small molecule agonists, cell-based qHTS assay (AID 1963590). Summed up: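 Compound exposure lasted 3 h at 37 C/5% CO2 in CRE-bla HEK 293T cells grown in assay medium with 10% dialyzed FBS and 25 mM HEPES. Reporter signal came from LiveBLAzer B/G FRET substrate, 2 h, room temperature.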
The nature of assay [14]: cAMP Responsive Elements (CRE) small molecule antagonists, cell-based qHTS assay (AID 1963591; active means well fitted inhibition curve with a large enough effect in the signal ratio in the repeat runs, not every such curve was filed as active; the % refers to the signal ratio). Summed up: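 Stimulation used NKH477 at a final 0.25 uM for 3 h in compound-treated CRE-bla HEK293T cells, seeded 18 h beforehand. Reporter activity was measured with LiveBLAzer B/G FRET substrate after 2 h at room temperature.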
The target in assay [15] is Beta-2 adrenergic receptor (Homo sapiens) (UniProt P07550). Description: Adrenergic beta2 receptor (ADRB2) small molecule antagonists, cell-based qHTS assay (AID 1963592). Further: series mostly up to about 92 µM; nearly all actives have a fitted effect of over 50% in size. Summed up:
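Assay format: CHO-ADRB2 cells, 18-20hr seeding at 37C/5% CO2, then compound plus 1nM isoproterenol agonist mix for 0.5hr RT. Homogeneous time-resolved fluorescence cAMP detection after 1hr, expressed as 665/615 nm ratio.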

Assay [16] shares this target. Description: Adrenergic beta2 receptor (ADRB2) small molecule agonists, cell-based qHTS assay (AID 1963593).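 Further: CHO cells stably overexpressing human ADRB2.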 Summed up:
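CHO cells stably over-expressing ADRB2 were plated overnight at 37C, then dosed with compounds plus a stimulation mix containing 100uM IBMX and 25uM Ro-20-1724 for 0.5hr at room temperature. cAMP was measured by HTRF competition, 1hr.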

In assay [17] the target is D(2) dopamine receptor (Homo sapiens) (UniProt P14416). Description: Dopamine D2 receptor (DRD2) small molecule agonists, cell-based qHTS assay (AID 1963594). Further: nearly all actives have a fitted effect of over 35% in size. Summed up: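 HEK293 cells stably expressing DRD2 were cultured 24 h at 37 C, then given Ro20-1724 (0.1 mM final) and compounds for 10 min at room temperature. NKH477 (200nM) was then added for 30 min. cAMP was read by HTRF.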

For assay [18] the target is unchanged. Description: Dopamine D2 receptor (DRD2) small molecule antagonists, cell-based qHTS assay (AID 1963595; active means well fitted inhibition curve with a large enough effect in the signal ratio in the repeat runs, with a control signal flat; the % refers to the signal ratio). Summed up:
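Antagonist mode in DRD2-HEK293 cells: after compound addition with 0.1 mM Ro20-1724, cells received quinpirole (12 nM) and NKH477 (200 nM) for 30 min at room temperature; HTRF cAMP read after 1 h detection.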

For assay [19], the target named is 5-hydroxytryptamine receptor 2A (Homo sapiens) (UniProt P28223). Description: 5-hydroxytryptamine receptor 2A (HTR2A) small molecule antagonists, cell-based qHTS assay (AID 1963586). Further: nearly all actives have a fitted effect of over 45% in size. Summed up: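 CHO cells stably expressing human HTR2A were plated for 18 h at 37 C, then loaded with calcium dye for 1 h. Compounds were preincubated 5 min at room temperature before DOI (4 nM solution) was added. Kinetic fluorescence was read for 3 min.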

Assay [20] can be described thus: p53 small molecule agonists, cell-based qHTS assay (AID 1963582; active means well fitted activation curve with a large enough effect in the signal ratio in the repeat runs, not every such curve was filed as active; the % refers to the signal ratio). Summed up:
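After plating, p53RE-bla cells sat 5 h in the incubator; compounds or DMSO vehicle were pinned in; a 16 h incubation at 37 C followed; FRET substrate was added and, 2 h later at RT, fluorescence was measured.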

Values without a mark were called inactive. Results filed as inconclusive are left out. The source made the active and inactive calls. Unless noted, the call rests on the fitted dose curve.

Sequence of D(2) dopamine receptor (Homo sapiens) (P14416 whole entry, looked up): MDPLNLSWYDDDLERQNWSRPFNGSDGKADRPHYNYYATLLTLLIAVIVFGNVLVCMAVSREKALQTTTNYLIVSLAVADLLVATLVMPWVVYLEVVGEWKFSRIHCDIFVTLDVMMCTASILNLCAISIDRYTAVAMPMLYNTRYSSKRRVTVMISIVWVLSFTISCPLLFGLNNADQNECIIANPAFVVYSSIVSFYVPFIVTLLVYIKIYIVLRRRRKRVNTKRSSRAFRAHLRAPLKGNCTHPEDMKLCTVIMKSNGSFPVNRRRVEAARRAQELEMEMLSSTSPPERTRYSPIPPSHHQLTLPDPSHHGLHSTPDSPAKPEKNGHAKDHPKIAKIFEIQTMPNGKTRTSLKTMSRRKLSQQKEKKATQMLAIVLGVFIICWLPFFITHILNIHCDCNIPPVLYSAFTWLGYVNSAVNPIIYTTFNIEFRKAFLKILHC
Sequence of Beta-2 adrenergic receptor (Homo sapiens) (P07550 whole entry, looked up): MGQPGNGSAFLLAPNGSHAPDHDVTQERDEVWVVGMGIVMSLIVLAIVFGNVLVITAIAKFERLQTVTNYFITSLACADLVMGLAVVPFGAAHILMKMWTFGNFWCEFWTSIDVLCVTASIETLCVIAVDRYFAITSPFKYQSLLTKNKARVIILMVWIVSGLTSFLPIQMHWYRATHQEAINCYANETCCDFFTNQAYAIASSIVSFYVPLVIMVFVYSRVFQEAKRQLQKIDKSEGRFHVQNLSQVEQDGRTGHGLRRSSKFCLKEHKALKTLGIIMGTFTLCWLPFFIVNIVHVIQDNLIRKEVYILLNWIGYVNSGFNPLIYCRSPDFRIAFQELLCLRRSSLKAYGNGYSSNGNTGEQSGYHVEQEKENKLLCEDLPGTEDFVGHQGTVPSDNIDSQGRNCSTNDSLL
Sequence of Muscarinic acetylcholine receptor M1 (Homo sapiens) (P11229 whole entry, looked up): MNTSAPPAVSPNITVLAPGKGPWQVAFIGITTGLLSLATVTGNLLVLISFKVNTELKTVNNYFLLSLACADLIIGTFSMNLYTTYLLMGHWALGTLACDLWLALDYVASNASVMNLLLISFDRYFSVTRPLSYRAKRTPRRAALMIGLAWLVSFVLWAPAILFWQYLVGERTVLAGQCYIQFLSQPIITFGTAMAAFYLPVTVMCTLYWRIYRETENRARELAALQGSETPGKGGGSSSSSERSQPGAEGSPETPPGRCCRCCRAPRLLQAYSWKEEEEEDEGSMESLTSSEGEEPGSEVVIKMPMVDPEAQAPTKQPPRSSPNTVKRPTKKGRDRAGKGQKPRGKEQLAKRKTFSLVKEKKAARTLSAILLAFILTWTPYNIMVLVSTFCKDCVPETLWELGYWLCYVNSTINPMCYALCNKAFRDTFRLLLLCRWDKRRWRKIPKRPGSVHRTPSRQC
Sequence of KiSS-1 receptor (Homo sapiens) (Q969F8 whole entry, looked up): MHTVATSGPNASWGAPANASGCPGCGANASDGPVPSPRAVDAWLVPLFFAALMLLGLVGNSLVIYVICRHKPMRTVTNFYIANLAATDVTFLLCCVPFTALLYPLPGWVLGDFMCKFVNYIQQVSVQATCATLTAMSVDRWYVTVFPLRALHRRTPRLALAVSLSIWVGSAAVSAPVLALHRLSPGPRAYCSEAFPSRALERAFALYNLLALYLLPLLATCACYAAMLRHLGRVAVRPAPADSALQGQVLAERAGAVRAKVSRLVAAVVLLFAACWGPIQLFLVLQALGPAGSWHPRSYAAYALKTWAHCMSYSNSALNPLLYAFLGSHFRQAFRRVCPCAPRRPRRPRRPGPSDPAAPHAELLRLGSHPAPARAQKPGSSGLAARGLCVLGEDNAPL
Sequence of 5-hydroxytryptamine receptor 2A (Homo sapiens) (P28223 whole entry, looked up): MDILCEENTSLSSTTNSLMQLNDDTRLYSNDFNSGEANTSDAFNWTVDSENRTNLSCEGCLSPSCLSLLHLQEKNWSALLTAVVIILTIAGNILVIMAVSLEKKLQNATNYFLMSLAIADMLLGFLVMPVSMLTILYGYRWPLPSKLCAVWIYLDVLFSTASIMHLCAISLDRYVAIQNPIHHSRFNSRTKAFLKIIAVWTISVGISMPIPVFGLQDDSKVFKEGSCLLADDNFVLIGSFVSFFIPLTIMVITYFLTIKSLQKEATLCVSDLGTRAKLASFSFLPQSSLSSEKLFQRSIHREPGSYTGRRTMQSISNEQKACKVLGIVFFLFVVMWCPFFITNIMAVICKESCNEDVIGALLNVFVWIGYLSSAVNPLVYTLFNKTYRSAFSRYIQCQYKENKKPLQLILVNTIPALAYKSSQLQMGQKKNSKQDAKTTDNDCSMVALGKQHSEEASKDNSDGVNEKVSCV
Sequence of Gonadotropin-releasing hormone receptor (Homo sapiens) (P30968 whole entry, looked up): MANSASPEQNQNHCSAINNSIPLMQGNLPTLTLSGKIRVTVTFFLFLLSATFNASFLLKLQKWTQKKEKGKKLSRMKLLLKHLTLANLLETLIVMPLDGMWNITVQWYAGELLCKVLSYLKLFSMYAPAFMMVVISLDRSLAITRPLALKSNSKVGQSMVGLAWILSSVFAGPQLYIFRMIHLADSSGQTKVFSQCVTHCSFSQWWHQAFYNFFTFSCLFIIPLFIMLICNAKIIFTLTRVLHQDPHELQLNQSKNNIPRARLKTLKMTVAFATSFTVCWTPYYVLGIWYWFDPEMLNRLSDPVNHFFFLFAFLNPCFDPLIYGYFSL

Consider `Nc1nc(-c2ccc([N+](=O)[O-])cc2)cs1`, for which the Potency entry in assay [1], in assay [2], in assay [3], in assay [6], in [7] and in assay [8] was “inactive” in each case. For the same compound, the Potency entry in assay [9], in [10], in [11], in assay [12], in assay [13] and in assay [14] was “inactive” throughout. Besides, the Potency entry in [15], in assay [16], in [17] and in [18] was “inactive” throughout. For the same compound, the result in assay [4] and in [5] was inactive.

In the case of `ICCc1ccccc1`, the Potency entry in assay [1], in assay [3], in [6], in assay [7], in assay [9] and in [19] was “inactive” each time. Besides, the Potency entry in [10], in assay [11], in [12], in assay [15] and in [17] was “inactive” throughout. In addition, the Potency was 67.2 µM (active) in [2] and 28.3 µM (active) in assay [8]. For the same compound, the outcome in assay [4] and in assay [5] was inactive.

As for `O=C(O)Cn1c(C(=O)Nc2nc(-c3ccccc3Cl)cs2)cc2ccccc21`, the Potency result in [1], in [6], in assay [7], in assay [8], in assay [9] and in assay [19] was “inactive” in each case. Also, the Potency result in assay [10], in [11], in [12], in assay [15] and in assay [18] was “inactive” each time. In addition, the Potency in assay [2] is 15 µM (active); in [3] it was 3.38 µM (active). The result in [4] and in assay [5] was inactive.

Turning to `O=C(c1ccc(O)cc1)c1ccc(O)cc1`, the Potency entry in assay [1], in [2], in [3], in [6], in assay [7] and in assay [8] was “inactive” each time. In addition, the Potency entry in assay [9], in assay [19], in assay [10], in assay [11], in assay [12] and in assay [14] was “inactive” throughout. In addition, the Potency result in assay [15], in assay [16], in [17] and in assay [18] was “inactive” in each case. Further, the outcome in [4] and in [5] was inactive.

With `C[C@@H]1C[C@H]2[C@@H]3CCC4=CC(=O)C=C[C@]4(C)[C@@]3(F)[C@@H](O)C[C@]2(C)[C@@]1(O)C(=O)CO`, the Potency entry in assay [1], in [2], in assay [3], in [6], in assay [7] and in [8] was “inactive” throughout. In addition, the Potency entry in assay [9], in assay [20], in [13], in assay [14], in assay [15] and in [17] was “inactive” each time. Also, the Potency entry in [18] was “inactive”. Besides, the outcome in assay [4] and in [5] was inactive.

Consider `S=C1NC=NC2N=CNC12` (stereo unspecified), for which the Potency entry in assay [1], in [2], in [3], in assay [6], in assay [7] and in [8] was “inactive” in each case. Further, the Potency entry in [9], in assay [19], in assay [11], in assay [12], in assay [13] and in [15] was “inactive” in each case. Moreover, the Potency entry in assay [17] and in assay [18] was “inactive” in each case. Also, the result in [4] and in assay [5] was inactive.

As for `CCc1nn(C2CCCCC2)c2cc(C3(C#N)CCC(C(=O)O)CC3)ccc12` (stereo unspecified), the Potency entry in assay [1], in [2], in assay [3], in [6], in assay [7] and in assay [8] was “inactive” each time. The Potency entry in assay [9], in [19], in assay [10], in assay [11], in [12] and in assay [15] was “inactive” in each case. The Potency result in assay [17] and in assay [18] was “inactive” in each case. Besides, the result in assay [4] and in assay [5] was inactive.

Regarding `N#CC1(N)CCCCC1`, the Potency entry in [1], in [2], in [3], in assay [6], in [7] and in [8] was “inactive” in each case. Besides, the Potency result in assay [9], in assay [19], in [10], in assay [11], in [12] and in assay [13] was “inactive” each time. The Potency result in [14], in [15], in assay [17] and in [18] was “inactive” throughout. The result in assay [4] and in [5] was inactive.

For the origin of these results see PubChem BioAssay (Tox21).
